The results in this text go back to PubChem BioAssay (NCI).

Compounds without any hit were thinned out: in the full panel of roughly 83,000, 20% have a hit.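 48-hour exposure, single concentration, 96-well plates; percent growth endpoint where 0 means no net growth. Active: below 10.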 The source made the active and inactive calls.

For this assay, the system named is MDA-MB-468 breast. In words: NCI-60 one-dose screen, 48 h (100 = growth as untreated, 0 = no growth, -100 = all killed). Conditions: 10 µM unless noted.
On to `O=C1c2cc3c(cc2-c2c1c1ccc(Cl)cc1c(=O)n2C[C@H](O)CO)OCO3`, for which the growth is -53.8% (active).

For the compound `O=C1Nc2cc(-c3cccc([N+](=O)[O-])c3)ccc2/C1=C/c1ccc[nH]1`, the growth is -7.17% (active). Then `CC(C)=CCC[C@](C)(O)C1CC[C@]2(C)[C@@H]1CC[C@@H]1[C@@]3(C)CC/C(=N\OCCC#N)C(C)(C)[C@@H]3CC[C@]12C` (stereo not given in full), with 83.2% (inactive).

As to `C[C@@H]1COCCN1c1cc(C2([S@](C)(=N)=O)CC2)nc(-c2ccnc3[nH]ccc23)n1`, the growth is 28.3% (inactive). Turning to `COc1cc(C2C3=C(COC3=O)Nc3cc4c(cc32)CCC4)cc2c1OCO2` (stereo not given), the growth was -8.49% (active). Consider `C=C(C)[C@@H]1CCC[C@]2(C(=O)O)CC[C@]3(C)[C@@H](CC[C@@H]4[C@@]5(C)C/C(=C/c6ccncc6)C(=O)C(C)(C)[C@@H]5CC[C@]43C)[C@@H]12`, for which the growth was 16.6% (inactive).

For the compound `CCCCCCCCN(CCCCCCCC)CCCCCCCCCN1CCCc2cc(OC)ccc21`, the growth is 61.8% (inactive). Take `Nc1nc(Nc2ccccc2SSc2ccccc2Nc2nc(N)nc(-c3ccc(I)cc3)n2)nc(-c2ccc(I)cc2)n1`: the growth is 109% (inactive). As to `COc1ccc(/C=C/C(=O)Nc2cc(/C=C\c3cc(OC)c(OC)c(OC)c3)cc(OC)c2OC)cc1OC`, the growth is 17.5% (inactive). `COc1ccc2c(c1)c(CC(=O)[Se]CCC#N)c(C)n2C(=O)c1ccc(Cl)cc1`: the growth is -36% (active). Regarding `Nc1ccccc1SC1CC(=O)N(c2ccc(I)cc2)C1=O` (stereo not given), the growth was 121% (inactive). For `COc1cc(/C=C2\C(=O)N(c3c(Cl)cccc3Cl)c3ccccc32)cc(OC)c1OCCCCCCn1c2ccccc2c(=O)c2ccccc21`, the growth is 108% (inactive). Consider `O=c1[nH]cc(Cl)cc1O`, for which the growth is 108% (inactive). The figure for `O=C(CCc1nnc2sc(COc3ccccc3)nn12)c1nc2ncccc2[nH]1` is 100% (inactive); for `O=C(Cc1ccccc1)c1ccc(O)c(Cl)c1` it is -1.16% (active). The figure for `O=c1oc2ccccc2cc1-c1cc(-c2ccc(-c3cc(-c4cc5ccccc5oc4=O)nc(-c4cc5ccccc5oc4=O)c3)cc2)cc(-c2cc3ccccc3oc2=O)n1` is 84.3% (inactive). On to `O=S(=O)(O)c1cccc(Nc2ccc3ccccc3c2)c1`, for which the growth is 105% (inactive). Turning to `COc1ccc(C2c3ccc4ccccc4c3Oc3ncnc(N)c32)cc1` (stereo not given), the growth was 86.6% (inactive). For the compound `C=C1C(=O)O[C@H]2[C@H]1CC/C(CNC(=O)c1cccc3ccccc13)=C\CC[C@@]1(C)O[C@@H]21`, the growth was 33.8% (inactive). Turning to `COC(=O)C(Cc1ccccc1)NC(=O)c1ccc(NC(=O)c2[nH]c(C)c(Cl)c2Cl)c(OC(C)C)c1` (stereo not given), the growth is 96.8% (inactive). As for `O=C1C(Cl)=C(NCCCN2CCOCC2)C(=O)c2ccccc21`, the growth was 64.7% (inactive). Take `O=C1C=C(Nc2ccc([N+](=O)[O-])cc2)c2ccccc2C1=O`: the growth is 41.1% (inactive). With `COC(=O)c1[nH]c(=O)c(C#N)c(C(=O)OC)c1C(=O)c1ccccc1`, the growth is 102% (inactive). With `O=C(CN1CCN(c2cc3c(cc2F)c(=O)c(C(=O)N/N=C/c2ccccc2O)cn3C2CC2)CC1)N/N=C\c1ccccc1O`, the growth was -4.47% (active). Take `O=C1NC(=S)N[C@H]1CC(=O)n1cnc2ccccc21`: the growth was 86.3% (inactive).

Consider `COC(=O)C(Cc1ccccc1)n1cc(COc2nc(Cl)nc(Nc3ccc(Cl)cc3)n2)nn1` (stereo not given), for which the growth is 69.1% (inactive).

For the compound `COc1ccc2nc3cc(Cl)ccc3c(NCCNCC(O)CO)c2c1` (stereo not given), the growth is -8.61% (active).

For `C=C(C)[C@@H]1C[C@@H]2Cc3cc(Cl)ccc3N1O2`, the growth was 96% (inactive). Regarding `Fc1ccc(CNc2c3ccccc3nc3ccccc23)cc1`, the growth is 11.5% (inactive).

As for `COc1ccc(S(=O)(=O)N2CCN(c3cc4c(cc3F)c(=O)c(C(=O)O)cn4C3CC3)CC2)c(OC)c1`, the growth is 86.4% (inactive). Then `O=S(=O)(NCCNc1nccc(-c2c(-c3cccc(F)c3)nc3sccn23)n1)c1ccccc1`, with 43.6% (inactive); and `COc1ccc(/C(C#N)=C/c2cccc(OC)c2OC)cc1`, with -19.3% (active); and `C=C(C)[C@@H]1CCC[C@]2(COS(=O)(=O)c3ccc(C)cc3)CC[C@]3(C)[C@@H](CC[C@@H]4[C@@]5(C)CCCNC(C)(C)[C@@H]5CC[C@]43C)[C@@H]12`, with -78.2% (active). The figure for `O=C(Nc1ncc(Cc2ccc(Cl)cc2)s1)C1=NCCCCN1` is 102% (inactive); for `N=C(N)c1ccc(-c2ccc(-c3ccc(Cl)cc3)o2)o1` it is -21.5% (active); for `CCN(CCO)CCNc1ccc(C)c2sc3cc(OC)ccc3c(=O)c12` it is 87.7% (inactive).

With `CCN(CC)CCOc1ccc(Nc2ncc3cc(-c4c(Cl)cccc4Cl)c(=O)n(CCOC)c3n2)cc1`, the growth was 3.97% (active). As for `CCCCCC#CC(=O)O`, the growth was 108% (inactive). In the case of `CNS(=O)(=O)Oc1ccc(-c2ccc3occc3c2)cc1`, the growth was 91.7% (inactive). With `COc1cc2c(cc1-c1c(C)noc1C)ncc1nc(C3CCCCC3)n([C@H](C)COC(F)F)c12`, the growth is 38.5% (inactive).
